Among all 400,000 compounds or so, about 2,100 (0.53%) were called active. Roughly 14% stayed inconclusive and do not appear here. How the calls were made is not given here. Shown is part of a subset that was picked to be rich in actives.

Sequence of Ataxin-2 (Homo sapiens) (Q99700 whole entry): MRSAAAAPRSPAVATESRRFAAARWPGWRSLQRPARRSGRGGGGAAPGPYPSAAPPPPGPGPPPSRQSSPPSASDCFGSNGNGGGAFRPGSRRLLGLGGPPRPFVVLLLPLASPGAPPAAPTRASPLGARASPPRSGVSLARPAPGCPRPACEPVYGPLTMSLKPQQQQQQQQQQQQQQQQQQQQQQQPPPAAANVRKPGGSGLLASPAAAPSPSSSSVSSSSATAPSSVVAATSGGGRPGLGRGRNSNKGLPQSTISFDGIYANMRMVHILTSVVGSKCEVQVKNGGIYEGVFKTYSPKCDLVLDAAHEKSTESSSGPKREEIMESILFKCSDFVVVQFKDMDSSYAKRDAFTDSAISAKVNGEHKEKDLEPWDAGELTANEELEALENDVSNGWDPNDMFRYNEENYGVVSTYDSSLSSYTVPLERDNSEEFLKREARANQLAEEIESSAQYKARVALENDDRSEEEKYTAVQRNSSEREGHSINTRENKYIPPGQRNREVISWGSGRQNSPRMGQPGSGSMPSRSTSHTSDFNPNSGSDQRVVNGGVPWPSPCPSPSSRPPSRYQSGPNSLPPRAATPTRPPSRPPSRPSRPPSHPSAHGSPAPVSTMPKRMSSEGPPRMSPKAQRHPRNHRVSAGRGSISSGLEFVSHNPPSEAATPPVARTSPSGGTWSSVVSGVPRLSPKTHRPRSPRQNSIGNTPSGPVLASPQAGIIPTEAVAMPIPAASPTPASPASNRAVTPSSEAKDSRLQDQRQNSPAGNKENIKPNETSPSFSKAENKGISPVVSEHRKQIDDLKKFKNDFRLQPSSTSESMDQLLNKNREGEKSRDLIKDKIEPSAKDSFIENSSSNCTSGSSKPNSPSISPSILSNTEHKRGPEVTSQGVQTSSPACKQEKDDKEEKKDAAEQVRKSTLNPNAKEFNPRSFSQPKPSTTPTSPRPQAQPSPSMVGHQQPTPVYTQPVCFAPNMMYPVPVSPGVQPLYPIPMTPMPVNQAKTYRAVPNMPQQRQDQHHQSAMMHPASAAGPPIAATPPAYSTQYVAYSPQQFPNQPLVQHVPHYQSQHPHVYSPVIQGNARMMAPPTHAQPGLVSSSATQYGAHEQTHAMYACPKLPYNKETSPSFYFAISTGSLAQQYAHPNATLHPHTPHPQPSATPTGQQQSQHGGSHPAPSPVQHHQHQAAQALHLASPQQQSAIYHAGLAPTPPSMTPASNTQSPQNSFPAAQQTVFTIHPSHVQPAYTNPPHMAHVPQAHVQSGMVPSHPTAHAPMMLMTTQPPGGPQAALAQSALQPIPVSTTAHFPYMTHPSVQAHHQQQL

This assay concerns the target Ataxin-2 (Homo sapiens) (UniProt Q99700). Nature of the assay: qHTS for Inhibitors of ATXN expression. It is filed as functional. (Quantitative high-throughput screening tests each substance at several concentrations.)
As for `O=C1NC[C@@H](c2ccccc2)OC(=O)[C@@H](Cc2ccc(F)cc2)CC/C=C/C[C@H]1CC(=O)N(CCO)Cc1ccccc1`, the Potency is 28.2 µM (active).

Regarding `CCN(CC)c1ccc(C(=O)N/N=C/c2ccc(N3CCOCC3)cc2)cc1`, the Potency result was “inactive”.

Regarding `O=C(OC1C2CCC1C1CN(CCc3ccccc3)CC12)c1ccccc1` (stereo not drawn), the Potency was 31.6 µM (active).

In the case of `C=CCN(CC=C)C(=S)NC(=O)c1ccc(-c2ccccc2)cc1`, the Potency is 25.1 µM (active).

Regarding `Cc1ccc(S(=O)(=O)NCCCCCC(=O)NCCc2ccccc2)cc1`, the Potency result is “inactive”.

As for `CCCCNC(=O)c1cc2c(=O)n3cccc(C)c3nc2n(Cc2ccncc2)c1=N`, the Potency entry was “inactive”.

In the case of `CCc1ccc(N(C(=O)c2snc(C(N)=O)c2N)C(C(=O)NC2CCCC2)c2ccncc2)cc1` (stereo not drawn), the Potency result is “inactive”.

On to `COc1cc(OC)c(C(=O)OC(C)C(=O)Nc2cc(C(F)(F)F)ccc2Cl)cc1OC` (stereo not drawn), for which the Potency entry is “inactive”.

Turning to `CC(=O)c1sc(-c2ccccc2)cc1NS(=O)(=O)c1ccccc1`, the Potency result is “inactive”.

Take `O=C1OCCN1C(=O)[C@H]1[C@H](c2ccccc2)C(c2cccc(Cl)c2)=NN1c1ccccc1`: the Potency result was “inactive”.

In the case of `Cc1cccc(N2C(=O)CC(NNc3nc4ccccc4s3)C2=O)c1` (stereo not drawn), the Potency entry is “inactive”.

In the case of `CCC(CC)C(=O)N(C)c1c(C)nc2c(OCCC3CCCCC3)cccn12`, the Potency is 31.6 µM (active).

For `O=C(NCC1CCCCC1)C1(CC2CC(c3ccc(Cl)cc3)=NO2)CCNCC1` (stereo not drawn), the Potency was 39.8 µM (active).

`CCN1C(c2ccccc2)=C(c2ccccc2)S/C1=C\C=C1/SC(=S)N(C)C1=O`: the Potency was 22.4 µM (active).

`Cc1ccc(CNS(=O)(=O)c2ccc3c(c2)CCN3C(=O)CCCC(=O)O)cc1`: the Potency result is “inactive”.

For `Cc1ccccc1/C=C/c1nc2ccccc2c(=O)n1CCc1ccccc1`, the Potency result was “inactive”.

For the molecule `Cc1ccc(C(=O)N/C(=C\c2ccc(Br)cc2)c2n[nH]c(S)n2)cc1`, the Potency is 25.1 µM (active).

Take `Cc1cc(/C=C2\NC(=S)NC2=O)c(C)n1-c1cccnc1`: the Potency result was “inactive”.

In the case of `COc1ccccc1NS(=O)(=O)c1cccc(NC(=O)Nc2cccc(Cl)c2)c1`, the Potency is 44.7 µM (active).

Turning to `N#CC1=C(N)Oc2cc(O)c(Cl)cc2C1c1cccnc1` (stereo not drawn), the Potency result was “inactive”.

`Cc1cnc2c(c1)C(=O)c1ccccc1-2`: the Potency entry is “inactive”.

In the case of `COc1ccc(-c2cc(C(F)(F)F)nc(S(=O)(=O)CCCC(=O)Nc3cccc(O)c3)n2)cc1OC`, the Potency was 15 µM (active).

With `COc1cc(/C=C(\C#N)c2nc3ccccc3[nH]2)ccc1OCc1ccccc1F`, the Potency entry was “inactive”.

For the molecule `CC(C)C(=O)NC(Nc1cc(C(F)(F)F)ccc1Cl)C(Cl)(Cl)Cl` (stereo not drawn), the Potency entry is “inactive”.

With `CCOc1ccc2nc(N3CCOCC3)nc(C)c2c1`, the Potency result was “inactive”.

As for `N#Cc1c(N)n(CCNC(=O)c2ccccc2)c2nc3ccccc3nc12`, the Potency result is “inactive”.

Take `COc1ccc(-c2nc3ccc(C(=O)NCC(OC)OC)cc3nc2-c2ccc(OC)cc2)cc1`: the Potency result was “inactive”.

For `Cc1ccc2nc(N3CCN(C(=O)CCC(=O)O)CC3)nc(-c3ccccc3)c2c1`, the Potency result was “inactive”.

As to `COCCN(CCOC)Cc1c(O)ccc2c1O/C(=C\c1ccc(C)o1)C2=O`, the Potency entry was “inactive”.

As for `CCOc1ccc(-n2c(C)cc(C(=O)CCl)c2C)cc1`, the Potency is 29.9 µM (active).

Turning to `CN(C)c1c2ccccc2nc2c(F)c(F)c(F)c(F)c12`, the Potency entry is “inactive”.

Take `CCCCOC(=O)c1ccc(NC(=O)C(=O)NCCN(CC)CC)cc1`: the Potency result was “inactive”.

For `CC(=O)/C=C/n1c(=S)oc2ccccc21`, the Potency is 9.47 µM (active).

Take `Nc1ccc(-c2c3ccccc3nc3ccccc23)cc1`: the Potency result is “inactive”.

For `CCOc1ccccc1NC(=O)CN1C(=O)COc2ccccc21`, the Potency entry was “inactive”.

`COc1ccc(CCNS(=O)(=O)c2ccc3c(c2)CCCC3)cc1OC`: the Potency entry was “inactive”.

For `COc1ccc(CN2COc3ccc4c(-c5ccccc5)cc(=O)oc4c3C2)cc1OC`, the Potency result is “inactive”.

As to `O=c1c2ccccc2sn1-c1ccccc1`, the Potency is 28.2 µM (active).

For `CCOC(=O)CNc1c(-c2ccc(Cl)cc2)nc2cnccn12`, the Potency entry is “inactive”.

Consider `CSc1ccc(/C=C2\CCn3c2nc2cc(C(=O)O)ccc2c3=O)cc1`, for which the Potency result is “inactive”.

Regarding `O=C(NC1CC1)c1cc(-c2ccc(Br)cc2)nc2ccccc12`, the Potency result was “inactive”.

Take `O=C(NCc1ccccc1Cl)C1CCN(S(=O)(=O)c2ccc(-n3cnnn3)cc2)CC1`: the Potency entry is “inactive”.

As for `CCOc1ccccc1N(CC(=O)NCCSc1ccccn1)S(=O)(=O)c1ccccc1`, the Potency result was “inactive”.

Take `CCn1cc([N+](=O)[O-])c(C(=O)N2N=C(c3ccc(Cl)c(Cl)c3)CC2c2ccccc2O)n1` (stereo not drawn): the Potency is 39.8 µM (active).

As for `COC(C/C=C/C(=O)[C@H](C)OCc1ccccc1)OC`, the Potency is 39.8 µM (active).

For the molecule `COCCNC(=O)Nc1ccc2nc(-c3ccco3)c(-c3ccco3)nc2c1`, the Potency result is “inactive”.

Regarding `Cc1cccc(NC(=O)c2nc[nH]c2C(=O)N[C@@H](C)c2ccccc2)c1`, the Potency was 28.2 µM (active).

As to `CN(C1=NS(=O)(=O)c2ccccc21)c1ccc(OC(=O)c2ccncc2)cc1`, the Potency entry was “inactive”.

With `COC(=O)c1c(NC(=O)c2ccc(S(=O)(=O)N3CCCC(C)C3)cc2)sc2c1CCN(C(C)C)C2` (stereo not drawn), the Potency entry is “inactive”.

As for `Cc1ccccc1N(CC(=O)NC(C)(C)C)C(=O)CCC(=O)Nc1nccs1`, the Potency result was “inactive”.

`CCc1cc(C(=O)c2ccc(C)cc2)c(NC(=O)CCl)s1`: the Potency is 31.6 µM (active).

As for `COc1ccc(C2=CC(c3ccc(F)cc3)n3nnnc3N2)cc1` (stereo not drawn), the Potency result is “inactive”.

As to `O=C(CCNC(=O)c1ccccc1)Nc1nc2ccccc2s1`, the Potency entry is “inactive”.

For the molecule `O=C1CCN2C=Nc3cccc4ccc1c2c34`, the Potency entry was “inactive”.

As for `Cc1cccc(OCc2n(C)c3ccccc3[n+]2CC(=O)OC2CC(C)CCC2C(C)C)c1` (stereo not drawn), the Potency was 35.5 µM (active).

For the molecule `CN1CCC(N(C)C(S)=NCCc2ccccc2)CC1`, the Potency result is “inactive”.

For `N#Cc1cccc(NC(=O)CN2C(=O)NC(Cc3ccccc3)C2=O)c1` (stereo not drawn), the Potency result was “inactive”.

`C#CCOc1c(Cl)cc(C2C3=C(CCCC3=O)N(CC(=O)O)C3=C2C(=O)CCC3)cc1OC`: the Potency entry is “inactive”.

Take `Cc1ccc(-c2ccc(S(=O)(=O)Nc3cccnc3)cc2)cc1`: the Potency result was “inactive”.

As to `O=C(CCl)N1CCN(S(=O)(=O)c2ccc3ccccc3c2)CC1`, the Potency is 39.8 µM (active).

As for `CCOc1ccc(/C=C/C2=Cc3c(sc(NC(=O)CSc4n[nH]c(N)n4)c3C#N)C(C)(C)C2)cc1`, the Potency is 39.8 µM (active).

On to `COc1cc(OC)cc(OC(=O)c2cccc(S(=O)(=O)N3CCN(C)CC3)c2)c1`, for which the Potency entry was “inactive”.

On to `CCCn1nc(NC(=O)CC)c2cc3cccc(C)c3nc21`, for which the Potency result is “inactive”.

Turning to `CCOC(=O)c1cc2c(=O)n3ccccc3nc2n(Cc2ccccc2)c1=N`, the Potency entry was “inactive”.

For `CC(C)c1cc(N2CCOCC2)n2ncc(-c3ccccc3)c2n1`, the Potency result was “inactive”.

Take `Cc1cc2nn(-c3ccc(Cl)cc3)nc2cc1N`: the Potency entry was “inactive”.

Regarding `Cc1cccc(-n2cc(CNCCc3nc(C)cc(C)n3)c(-c3cccc(F)c3)n2)c1`, the Potency was 31.6 µM (active).

As for `O=C1c2cccc3cccc(c23)C(=O)C1(O)O`, the Potency is 15 µM (active).

(Values after ChEMBL document CHEMBL1201862, “PubChem BioAssay data set” (2004).)
